Several values for one entry are separate records, joined by “and”; a condition that tells them apart may be missing. Equal values may be shown once. Out of some 5,500 compounds screened, about 2,000 (36%) were called active. Another 18% or so got no clear call; they are omitted. Cut-off read from the data, not from the text of the source: active = normalized growth mostly below about 0.91 (no sharp cut-off); inconclusive = no clear call, values can overlap the other calls; inactive = mostly above about 0.92. The list shows a part of the results.
Experiment: chemical genetic growth profiling, strain panel (AID 1159580);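 note: tested at 20 µM; growth read once vehicle control cultures reached saturation at 30 °C; 1 = growth at the plate median or of vehicle wells; lower values mean less growth of the strain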
Conditions: S. cerevisiae deletion strains, growth OD

Measured: normalized growth

CCN1CCCC(OC(=O)C(c2ccccc2)c2ccccc2)C1 (stereo not drawn)
inactive: locus YAL021C, strain ccr4, active compounds read low 0.978 | locus YAL026C, strain drs2, active compounds read low 0.99 | locus YAL030W, strain snc1, active compounds read low 0.989 | locus YBL061C, strain skt5, active compounds read low 0.982 | locus YBR009C, strain hhf1, active compounds read low 0.992 | locus YBR021W, strain FUR4, active compounds read low 1.03 | locus YBR023C, strain chs3, active compounds read low 0.973 | locus YBR171W, strain sec66, active compounds read low 0.99 | locus YBR229C, strain ROT2, active compounds read low 1.01 | locus YBR231C, strain swc5, active compounds read low 0.989 | locus YBR279W, strain paf1, active compounds read low 0.998 | locus YCL011C, strain gbp2, active compounds read low 1 | locus YCL016C, strain dcc1, active compounds read low 0.973 | locus YCL029C, strain bik1, active compounds read low 1.01 | locus YCL061C, strain MRC1, active compounds read low 0.989 | locus YCL069W, strain vba3, active compounds read low 0.989 | locus YCR088W, strain abp1, active compounds read low 0.978 | locus YDL005C, strain med2, active compounds read low 0.982 | locus YDL035C, strain GPR1, active compounds read low 1.03 | locus YDL040C, strain nat1, active compounds read low 0.98 | locus YDL074C, strain BRE1, active compounds read low 1.01 | locus YDL101C, strain DUN1, active compounds read low 1.01 | locus YDL134C, strain PPH21, active compounds read low 1.02 | locus YDL185W, strain tfp1, active compounds read low 1.01 | locus YDL192W, strain arf1, active compounds read low 1.01 | locus YDR001C, strain nth1, active compounds read low 0.975 | locus YDR069C, strain doa4, active compounds read low 1 | locus YDR101C, strain arx1, active compounds read low 0.992 | locus YDR137W, strain rgp1, active compounds read low 1.01 | locus YDR159W, strain sac3, active compounds read low 0.989 | locus YDR162C, strain NBP2, active compounds read low 1.01 | locus YDR195W, strain ref2 0.963 | locus YDR297W, strain sur2, active compounds read low 0.993 | locus YDR318W, strain mcm21, active compounds read low 1.01 | locus YDR334W, strain swr1, active compounds read low 0.958 | locus YDR335W, strain msn5, active compounds read low 0.963 | locus YDR388W, active compounds read low 1.01 | locus YDR392W, strain spt3, active compounds read low 0.975 | locus YDR502C, strain sam2, active compounds read low 0.999 | locus YEL003W, strain gim4, active compounds read low 0.978 | locus YEL037C, strain rad23, active compounds read low 0.978 | locus YEL061C, strain CIN8 (second series), active compounds read low 0.999 | locus YEL061C, strain CIN8, active compounds read low 1.01 | locus YER015W, strain faa2, active compounds read low 0.974 | locus YER016W, strain bim1, active compounds read low 0.986 | locus YER110C, active compounds read low 1.01 | locus YER111C, strain swi4, active compounds read low 0.978 | locus YER155C, strain BEM2 (second series), active compounds read low 1 | locus YER155C, strain BEM2, active compounds read low 1.01 | locus YER167W, strain BCK2, active compounds read low 1.01 | locus YFR010W, strain ubp6, active compounds read low 0.99 | locus YGL078C, strain dbp3, active compounds read low 1 | locus YGL086W, strain mad1, active compounds read low 1.01 | locus YGL167C, strain pmr1, active compounds read low 0.981 | locus YGL173C, strain kem1, active compounds read low 0.982 | locus YGL227W, strain vid30, active compounds read low 0.997 | locus YGL240W, strain doc1, active compounds read low 0.994 | locus YGL248W, strain PDE1, active compounds read low 1.01 | locus YGL253W, strain hxk2, active compounds read low 0.991 | locus YGR135W, strain pre9, active compounds read low 1 | locus YGR229C, strain SMI1, active compounds read low 1.01 | locus YGR252W, strain gcn5, active compounds read low 0.998 | locus YHR013C, strain ard1, active compounds read low 0.96 | locus YHR027C, strain rpn1, active compounds read low 0.986 | locus YHR030C, strain SLT2, active compounds read low 1.01 and 0.993 | locus YHR079C, strain IRE1 (second series), active compounds read low 1.01 | locus YHR079C, strain IRE1, active compounds read low 0.978 | locus YHR094C, strain hxt1, active compounds read low 1.01 | locus YHR129C, strain ARP1, active compounds read low 1 | locus YHR142W, strain chs7, active compounds read low 0.978 | locus YHR200W, strain rpn10, active compounds read low 1 | locus YIL066C, strain RNR3, active compounds read low 1.01 | locus YIL073C, strain SPO22, active compounds read low 1.08 | locus YIL125W, strain kgd1, active compounds read low 1 | locus YIR030C, strain dcg1, active compounds read low 1.01 | locus YJL092W, strain hpr5, active compounds read low 0.973 | locus YJL095W, strain BCK1 (second series), active compounds read low 0.994 | locus YJL095W, strain BCK1, active compounds read low 0.987 and 0.977 | locus YJL115W, strain asf1, active compounds read low 0.977 | locus YJL129C, strain trk1, active compounds read low 0.964 | locus YJL134W, strain LCB3, active compounds read low 1.01 | locus YJL154C, strain vps35, active compounds read low 0.976 | locus YJL164C, strain tpk1, active compounds read low 1 | locus YJL166W, strain qcr8, active compounds read low 0.982 | locus YJL168C, strain set2, active compounds read low 1.01 | locus YJL187C, strain SWE1 (second series), active compounds read low 1 | locus YJR043C, strain POL32, active compounds read low 1.04 | locus YJR066W, strain TOR1, active compounds read low 0.955

From PubChem BioAssay AID1159580 (chemical genetic matrix, 2015)
